# Results published in PubChem BioAssay (NCATS).
# Several values for one entry are separate records, joined by “and”; a condition that tells them apart may be missing. Identical values can stand only once. Unmarked numbers belong to inactive results. Inconclusive results are not listed. Activity calls are given as the source filed them. Unless noted, the call rests on the fitted dose curve; in most records, active means well fitted curve in either direction with a large enough effect (not every such curve was filed as active); inconclusive means small, poorly fitted or top-dose-only effect, or another doubt; inactive means flat fitted curve, though single readings scatter.
# Assays:
# [1] = AP1 Signaling Pathway (AID 357);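 further: ME-180 reporter cells stimulated with EGF at its EC50 level; on the % scale 0 is the no-effect control and ±100 the full control effect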
# Outline: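 Modulation of EGF-driven AP-1 transcription was assessed with a beta-lactamase reporter in ME-180 cells. Compound and EC50 EGF were co-incubated 5 hours at 37 °C before 2.5-hour CCF4 loading at room temperature and dual-emission reading.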
# [2] = target: Cytochrome P450 1A2 (Homo sapiens) (UniProt P05177); assay: p450-cyp1a2 (AID 410; calls by dose curve; further: potency means the concentration at half of the fitted maximal effect;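 on activity change, negative = inhibition: -100% = full effect of reference inhibitor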)
# Outline: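 Luminescent readout of luciferin formed from Luciferin-ME by human CYP1A2; data normalized against complete inhibition by 57 uM furafylline. Enzyme 20nM, substrate 100uM at Km, 100mM KPO4 buffer, 60 min reaction at room temperature.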
# [3] = NFAT Signaling Pathway (AID 444); conditions: Jurkat NFAT-bla M1, carbachol, beta-lactamase ratio, 5 h;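 further: carbachol stimulus at about its EC50 of 1 µM final; on the % scale 0 is the no-effect control and ±100 the full control effect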
# Outline: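 Jurkat cells carrying an NFAT-driven β-lactamase reporter and co-transfected muscarinic M1 receptor were treated with compound plus carbachol (1 uM final, an EC50 level) for 5 h at 37 °C. CCF4 loading followed for 1 h at RT; 460/530 nm ratio gave %activity.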
# [4] = Stat Signaling Pathway (AID 446);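 further: ME-180 cervical cancer cells given 40 pM IL-6 alongside compound; SIE-controlled beta-lactamase reporter measured as 460/530 nm FRET emission ratio; on the % scale 0 is the no-effect control and ±100 the full control effect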
# Outline: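 Reporter line: ME-180 cervical carcinoma, SIE-beta-lactamase. Treatment: compound with 40 pM IL-6, 5 hrs, 37 C, in low-serum OPTI-MEM with 10 mM HEPES pH 7.3. Detection: 460/530 nm fluorescence.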
# [5] = target: Glucocorticoid receptor (Homo sapiens) (UniProt P04150); assay: GR-GFP Redistribution (AID 450;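 active means compounds whose dose series gives a full or clear partial fitted curve of increased nuclear translocation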; further: potency means the concentration at half of the fitted maximal effect); conditions: U2OS GR-GFP nuclear translocation, laser cytometry, 2 h
# [6] = target: Glucocorticoid receptor (Homo sapiens) (UniProt P04150); assay: GR-EFC Redistribution (AID 451; calls by dose curve; further: potency means the concentration at half of the fitted maximal effect); conditions: CHO-K1 GR-EFC translocation, beta-gal luminescence, 2 h
# Outline: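 CHO-K1 cells stably expressing nuclear-localized β-gal enzyme acceptor and GR fused C-terminally to the enzyme donor fragment; ligand-driven nuclear translocation restores β-gal by complementation. Compounds titrated up to 46 uM final, 2 h at 37 °C; luminescence read.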
# [7] = target: Mitogen-activated protein kinase 10 (Mus musculus) (UniProt Q61831); assay: JNK3 AlphaScreen Assay (AID 530);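 further: kinase came from lysate of stimulated human HepG2 cells; signal reports phosphorylation of biotinylated GST-cJun 1-79 at Ser73 with 10 µM ATP; on the % scale 0 is the no-effect control and ±100 the full control effect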
# Outline: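 Inhibitors reduce antibody binding to phosphorylated biotin-cJun, lowering AlphaScreen luminescence. Lysates from HepG2 cells pre-activated by IL-1beta plus TNF-alpha supplied JNK3; compounds were titrated.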
# [8] = target: 3',5'-cyclic-AMP phosphodiesterase 4B (Homo sapiens) (UniProt Q07343); assay: qHTS Assay for Inhibitors of PDE-IV (AID 607; active means well fitted activation curve with a large enough effect in the main read-out, with a control signal flat, not every such curve was filed as active; further: % of control where 0% means no effect)
# Outline: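 Cell-based read-out of cAMP via a modified cyclic nucleotide-gated channel and membrane potential dye (535/590 nm) in HEK293 cells expressing PDE4 endogenously. Compounds tested up to 22.9 uM final; 100 uM RO 20-1724 reference.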
# [9] = target: Lysosomal acid glucosylceramidase (Homo sapiens) (UniProt P04062); assay: Glucocerebrosidase-p2 (AID 348; in the data active means potency below about 10 µM; further: potency means the concentration at half of the fitted maximal effect); conditions: purified GBA, blue fluorogenic substrate, 40 min
# Outline: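 Compounds titrated from 0.6 nM upwards against 0.2 nM enzyme in pH 5.9 citric acid/KH2PO4, taurocholate, tween-20; blue fluorogenic substrate 80 uM, 40 min room temperature, stopped and read Ex 365/Em 440 for AC50.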
# [10] = Cell Viability - BJ (AID 421; calls by dose curve;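 further: potency means the concentration at half of the fitted maximal effect; cells exposed to compound for 40 hours at 37 °C before readout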); conditions: BJ fibroblast viability, qHTS
# Outline: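 Cytotoxicity as drop in intracellular ATP (CellTiter-Glo, 20 min RT) after 40 hr compound exposure of BJ fibroblasts at 37 °C. Titrations scaled between DMSO and 100 uM tamoxifen, Hill-fitted for AC50.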
# [11] = Cell Viability - Jurkat (AID 426;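 active means dose-dependent loss of cell ATP signal giving a full or clear fitted curve, ranked by lower potency value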; further: potency means the concentration at half of the fitted maximal effect); conditions: qHTS
# Outline: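 qHTS, 1536-well; Jurkat E6-1, 5000 cells/well, complete medium; cpd 40 hr, 37 °C; CellTiter-Glo 20 min RT; luminescence. AC50 by Hill fit.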
# [12] = Cell Viability - Hek293 (AID 427;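 active means compounds whose dose-response curve shows a full or clear partial loss of cell viability, called from curve shape rather than a numeric limit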;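 further: potency means the concentration at half of the fitted maximal effect; cells exposed to compound for 40 hours at 37 °C before reading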); conditions: qHTS
# Outline: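 Luminescent ATP content (CellTiter-Glo, 20 min at room temperature) was measured after a 40 hr, 37 °C compound exposure of HEK293 cells. AC50 values came from Hill-equation fits of qHTS concentration-response data normalized to DMSO and 100 uM tamoxifen.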
# [13] = Cell Viability - HepG2 (AID 433; calls by dose curve;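 further: potency means the concentration at half of the fitted maximal effect; potency for ATP loss meaning cytotoxicity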); conditions: qHTS
# Outline: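 Read-out is luciferase-based quantitation of cellular ATP as a measure of viable HepG2 cells after 40 h treatment at 37 °C. Signal decrease is scaled between DMSO-only and 100 uM tamoxifen controls, with AC50 fitted by the Hill equation.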
# [14] = Cell Viability - SK-N-SH (AID 435; calls by dose curve;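 further: potency means the concentration at half of the fitted maximal effect; compound exposure lasted 40 h at 37 °C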); conditions: SK-N-SH neuroblastoma cell viability qHTS
# Outline: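 Luminescent ATP signal served as the viability read-out after 40 hours of compound treatment of human neuroblastoma SK-N-SH cells. Concentration-response data, scaled between DMSO and 100 uM tamoxifen, gave AC50 values by standard Hill modeling.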
# [15] = Cell Viability - N2a (AID 540; active means well fitted curve in the direction sought with a large enough effect; an effect the other way counts as inactive or inconclusive;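 further: plate controls were DMSO alone for no effect and tamoxifen control for full effect; nearly all actives have a fitted effect of over 45% in size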); conditions: N2a mouse neuroblastoma cell viability; at 92.2 µM (top of the series)
# Outline: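 Luminescent ATP signal (CellTiter-Glo, 20 min at room temperature) served as the viability read-out after N2a cells were treated with compounds for 40 hours at 37 °C. Concentration-response data were fitted to the Hill equation for AC50.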
# [16] = Cell Viability - NIH 3T3 (AID 541; active means well fitted curve in the direction sought with a large enough effect; an effect the other way counts as inactive or inconclusive;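 further: plate controls were DMSO alone for no effect and tamoxifen positive control for full effect; nearly all actives have a fitted effect of over 25% in size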)
# Outline: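 Luminescent ATP signal (CellTiter-Glo) served as the viability read-out after NIH 3T3 cells were exposed to compounds over a concentration range for 40 hr at 37 °C. Hill-equation modelling of concentration-response data gave AC50.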
# [17] = Cell Viability - HUV-EC-C (AID 542; active means well fitted curve in the direction sought with a large enough effect; an effect the other way counts as inactive or inconclusive; further: on the % scale 0 is the no-effect control and ±100 the full control effect; nearly all actives have a fitted effect of over 35% in size)
# Outline: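 qHTS cytotoxicity: HUV-EC-C, 1000 cells/well, 5 hr settle, compound 40 hr 37 °C, CellTiter-Glo, luminescence. AC50 via Hill equation.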
# [18] = Cell Viability - SH-SY5Y (AID 544; active means well fitted curve in the direction sought with a large enough effect; an effect the other way counts as inactive or inconclusive;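 further: 0% = DMSO alone and -100% = 100 µM tamoxifen; nearly all actives have a fitted effect of over 55% in size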); conditions: SH-SY5Y neuroblastoma cell viability; at 92.2 µM (top of the series)
# Outline: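 Luminescent ATP read-out (CellTiter-Glo) measures loss of viable SH-SY5Y neuroblastoma cells after 40 hr compound exposure at 37 °C. AC50 values derive from standard Hill modelling of qHTS concentration-response data.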
# [19] = Cell Viability - Renal Proximal Tubule (AID 545; active means well fitted curve in the direction sought with a large enough effect; an effect the other way counts as inactive or inconclusive;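 further: 0% = DMSO only and -100% = 100 µM tamoxifen; nearly all actives have a fitted effect of over 40% in size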)
# Outline: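 Luminescent ATP signal (CellTiter-Glo) served as the viability read-out after 40 hr compound exposure of freshly isolated rat proximal tubule cells at 37 °C. Concentration-dependent ATP loss was fitted with the Hill equation to give AC50.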
# [20] = Cell Viability - Mesenchymal (AID 546; active means well fitted curve in the direction sought with a large enough effect; an effect the other way counts as inactive or inconclusive;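 further: cells exposed to compound for 40 hours before reading; 0% = DMSO only and -100% = 100 µM tamoxifen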); conditions: mesenchymal cells viability, qHTS; at 91.7 µM (top of the series)
# Outline: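 Normal human renal glomerulus-derived kidney mesenchymal cells, 1000 per well in complete medium, were treated with compounds for 40 hr at 37 °C. Viability was read as intracellular ATP by CellTiter-Glo luminescence; AC50 values came from Hill-equation fits of qHTS concentration-response data.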
# Cytochrome P450 1A2 (Homo sapiens), sequence (P05177 whole entry, looked up): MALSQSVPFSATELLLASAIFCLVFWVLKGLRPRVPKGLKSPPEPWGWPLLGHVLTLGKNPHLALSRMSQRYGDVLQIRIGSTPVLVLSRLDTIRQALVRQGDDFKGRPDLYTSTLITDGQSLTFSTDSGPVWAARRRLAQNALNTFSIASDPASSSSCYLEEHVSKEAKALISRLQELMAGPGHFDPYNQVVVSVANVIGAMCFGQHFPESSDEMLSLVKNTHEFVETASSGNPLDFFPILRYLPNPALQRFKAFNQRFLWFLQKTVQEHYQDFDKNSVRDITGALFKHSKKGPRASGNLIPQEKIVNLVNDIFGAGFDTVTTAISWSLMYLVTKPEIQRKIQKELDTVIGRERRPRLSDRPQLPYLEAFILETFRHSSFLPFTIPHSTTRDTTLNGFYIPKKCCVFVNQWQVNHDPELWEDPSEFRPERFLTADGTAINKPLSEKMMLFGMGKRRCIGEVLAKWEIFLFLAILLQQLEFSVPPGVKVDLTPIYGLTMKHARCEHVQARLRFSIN
# 3',5'-cyclic-AMP phosphodiesterase 4B (Homo sapiens), sequence (Q07343 whole entry, looked up): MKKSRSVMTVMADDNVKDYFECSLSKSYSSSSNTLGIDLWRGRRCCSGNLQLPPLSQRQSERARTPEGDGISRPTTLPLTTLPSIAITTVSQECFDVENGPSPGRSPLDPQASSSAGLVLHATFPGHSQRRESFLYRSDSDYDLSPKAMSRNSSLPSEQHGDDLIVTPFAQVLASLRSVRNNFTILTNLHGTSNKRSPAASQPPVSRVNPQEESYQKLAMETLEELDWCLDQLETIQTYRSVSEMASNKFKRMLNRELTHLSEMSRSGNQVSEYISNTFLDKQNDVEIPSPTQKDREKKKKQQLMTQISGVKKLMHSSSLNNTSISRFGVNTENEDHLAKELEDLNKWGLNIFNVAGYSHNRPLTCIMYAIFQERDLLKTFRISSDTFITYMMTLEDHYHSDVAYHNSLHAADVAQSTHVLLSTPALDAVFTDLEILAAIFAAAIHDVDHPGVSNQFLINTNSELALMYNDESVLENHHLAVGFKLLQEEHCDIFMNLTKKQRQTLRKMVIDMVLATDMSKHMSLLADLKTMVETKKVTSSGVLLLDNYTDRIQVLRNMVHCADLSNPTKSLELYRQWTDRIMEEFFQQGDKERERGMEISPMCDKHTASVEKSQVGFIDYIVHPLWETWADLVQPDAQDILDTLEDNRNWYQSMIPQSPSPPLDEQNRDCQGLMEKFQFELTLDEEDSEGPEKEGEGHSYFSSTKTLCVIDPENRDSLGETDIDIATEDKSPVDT
# Glucocorticoid receptor (Homo sapiens), sequence (P04150 whole entry, looked up, the tested form may be a part): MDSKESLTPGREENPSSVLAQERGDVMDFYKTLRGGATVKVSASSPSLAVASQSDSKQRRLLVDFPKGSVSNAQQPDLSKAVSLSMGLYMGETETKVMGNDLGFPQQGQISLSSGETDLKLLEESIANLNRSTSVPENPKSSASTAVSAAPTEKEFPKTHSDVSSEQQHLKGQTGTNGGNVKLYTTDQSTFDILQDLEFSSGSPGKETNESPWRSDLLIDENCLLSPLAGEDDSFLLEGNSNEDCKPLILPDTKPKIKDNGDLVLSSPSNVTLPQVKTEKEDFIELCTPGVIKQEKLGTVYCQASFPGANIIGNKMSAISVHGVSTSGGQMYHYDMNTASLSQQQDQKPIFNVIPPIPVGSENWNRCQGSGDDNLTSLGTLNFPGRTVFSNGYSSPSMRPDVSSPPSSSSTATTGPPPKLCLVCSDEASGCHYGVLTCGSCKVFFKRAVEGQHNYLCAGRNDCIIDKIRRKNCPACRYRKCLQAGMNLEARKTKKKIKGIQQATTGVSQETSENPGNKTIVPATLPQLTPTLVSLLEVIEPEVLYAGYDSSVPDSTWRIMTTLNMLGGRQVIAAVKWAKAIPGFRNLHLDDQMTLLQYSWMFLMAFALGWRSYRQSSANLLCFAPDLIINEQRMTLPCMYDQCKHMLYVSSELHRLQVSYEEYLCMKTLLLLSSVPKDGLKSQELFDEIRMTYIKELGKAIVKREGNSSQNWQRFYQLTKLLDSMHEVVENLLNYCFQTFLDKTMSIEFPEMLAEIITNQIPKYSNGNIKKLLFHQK
# Lysosomal acid glucosylceramidase (Homo sapiens), sequence (P04062 whole entry, looked up): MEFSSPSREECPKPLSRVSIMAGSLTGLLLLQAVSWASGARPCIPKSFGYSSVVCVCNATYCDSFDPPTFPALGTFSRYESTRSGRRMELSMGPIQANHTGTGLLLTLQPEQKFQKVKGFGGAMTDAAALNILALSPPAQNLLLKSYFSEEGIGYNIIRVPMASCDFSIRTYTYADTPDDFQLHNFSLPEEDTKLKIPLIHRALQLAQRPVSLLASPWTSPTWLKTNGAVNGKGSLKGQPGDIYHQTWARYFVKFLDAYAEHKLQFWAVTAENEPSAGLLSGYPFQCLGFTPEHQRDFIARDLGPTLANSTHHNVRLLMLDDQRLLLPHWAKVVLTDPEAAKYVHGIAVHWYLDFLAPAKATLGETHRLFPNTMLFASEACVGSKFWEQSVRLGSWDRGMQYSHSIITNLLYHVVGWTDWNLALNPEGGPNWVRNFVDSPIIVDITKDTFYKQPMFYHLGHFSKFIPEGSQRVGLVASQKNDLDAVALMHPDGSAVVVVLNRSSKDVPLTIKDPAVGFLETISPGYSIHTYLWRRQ
smiles,measurement,setting,value
Cc1cc(C(=O)NNCc2ccccc2)no1,outcome,[1],inactive
same,Potency,[2],12.6 µM (active)
same,"activity change, negative = inhibition",[3]; at 17.2 µM (top of the series),11.8%
same,outcome,[4],inactive
same,Potency,[5],> 20.6 µM
same,Potency,[6],> 20.6 µM
same,outcome,[7],inactive
same,outcome,[8],inactive
COc1ccc(CCNC[C@H](O)c2ccc(O)cc2)cc1OC,outcome,[1],inactive
same,Potency,[2],inactive
same,"activity change, negative = inhibition",[3]; at 38 µM (top of the series),-28.1%
same,outcome,[4],inactive
same,Potency,[5],> 46 µM
same,Potency,[6],> 46 µM
same,outcome,[7],inactive
same,outcome,[8],inactive
O=C1CSC2(CCN(CCCN3c4ccccc4Sc4ccc(Cl)cc43)CC2)N1,outcome,[1],inactive
same,Potency,[2],3.16 µM (active)
same,outcome,[4],inactive
same,Potency,[5],> 46 µM
same,Potency,[6],> 9.22 µM
same,"activity change, negative = inhibition",[7],-6.21% [at 11.4 µM]
same,outcome,[8],inactive
CC1(C)S[C@@H]2[C@H](NC(=O)Cc3ccccc3)C(=O)N2[C@H]1C(=O)O,outcome,[1],inactive
same,"activity change, negative = inhibition",[3]; at 17.2 µM (top of the series),-9.19% and 5.43%
same,outcome,[4],inactive
same,Potency,[5],> 20.6 µM
same,Potency,[6],> 20.6 µM
same,outcome,[7],inactive
same,outcome,[8],inactive
COC(=O)CCC(=O)CN,outcome,[1],inactive
same,outcome,[4],inactive
same,Potency,[5],> 20.6 µM
C[C@@H]1C[C@H]2[C@@H]3CCC4=CC(=O)C=C[C@]4(C)[C@@]3(F)[C@@H](O)C[C@]2(C)[C@@]1(O)C(=O)COP(=O)(O)O,outcome,[1],inactive
same,outcome,[4],inactive
CCCC(=O)O[C@]1(C(=O)COC(C)=O)CC[C@H]2[C@@H]3C[C@H](F)C4=CC(=O)C=C[C@]4(C)[C@@]3(F)[C@@H](O)C[C@@]21C,outcome,[1],inactive
same,"activity change, negative = inhibition",[3]; at 17.2 µM (top of the series),-29.7%
same,outcome,[4],inactive
same,Potency,[5],0.00371 µM (active)
Cc1onc(-c2ccccc2)c1C(=O)N[C@@H]1C(=O)N2[C@@H]1SC(C)(C)[C@@H]2C(=O)O,outcome,[1],inactive
same,"activity change, negative = inhibition",[3]; at 17.2 µM (top of the series),24.2%
same,outcome,[4],inactive
same,Potency,[5],> 20.6 µM
O=C(O)CCC(=O)C(=O)O,Potency,[9],> 11.4 µM
same,outcome,[1],inactive
same,"activity change, negative = inhibition",[2],-11.7% [at 11.4 µM]
same,Potency,[10],> 92 µM
same,Potency,[11],> 92 µM
same,Potency,[12],> 92 µM
same,Potency,[13],> 92 µM
same,Potency,[14],> 92 µM
same,"activity change, negative = inhibition",[3]; at 7.69 µM (top of the series),15.2%
same,outcome,[4],inactive
same,Potency,[5],> 46 µM
same,Potency,[6],> 9.22 µM
same,outcome,[7],inactive
same,"activity change, negative = cytotoxicity",[15],6.48%
same,outcome,[16],inactive
same,Potency,[17],inactive
same,"viability change, negative = cytotoxic",[18],4.65%
same,outcome,[19],inactive
same,"activity change, negative = cytotoxicity",[20],6.49%
same,outcome,[8],inactive
